In PubChem BioAssay (EPA / NIEHS):
Active and inactive are the calls of the source. How the source made its calls: active means hit-call score of the fitted dose curve at least 0.9, where 1 is the maximum; inactive means score below 0.9.

Tests used:
[1] = APR_HepG2_P-H2AX_72hr: Apredica 72-hour HepG2 Assay for H2AX Phosphorylation (AID 2282916); conditions: imaging, actives raise or lower the signal;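 further: phospho-histone H2A.x immunostain intensity per cell marking DNA damage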
Method in brief: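 Phospho-H2A.x imaging endpoint in HepG2 after 72 hr compound exposure (0.39–200 uM, duplicate wells). Activity derived by bidirectional curve fitting with DMSO as baseline.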

[2] = APR_HepG2_MitoMembPot_72hr: Apredica 72-hour HepG2 Assay for Mitochondrial Membrane Potential (AID 2282917); conditions: imaging, actives raise or lower the signal
Method in brief: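 Membrane potential read by MitoTracker Red CMXRos (250 nM, 30 min, pre-fixation) fluorescence imaging of HepG2 after 72 hr exposure. Ten concentrations, 0.39–200 uM, duplicate wells, 0.5% DMSO; fitted in both directions against DMSO baseline.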

[3] = APR_HepG2_MitoticArrest_72hr: Apredica 72-hour HepG2 Assay for Mitotic Arrest (AID 2282918); conditions: high-content imaging, actives raise or lower the signal
Method in brief: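 High-content imaging of fixed human HepG2 cells after 72 h compound exposure (0.39–200 uM, duplicates, 0.5% DMSO); mitotic arrest scored from phospho-histone H3 and nuclear Hoechst staining relative to DMSO.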

[4] = APR_HepG2_MicrotubuleCSK_72hr: Apredica 72-hour HepG2 Assay for Microtubule CSK Stabilty (AID 2282919); conditions: HepG2 microtubule cytoskeleton, high-content imaging, actives raise or lower the signal
Method in brief: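 High-content imaging of alpha-tubulin staining in fixed HepG2 cells after 72 hr treatment with ten concentrations from 0.39 to 200 uM (0.5% DMSO). Fitting was bidirectional against DMSO; taxol served as positive control.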

[5] = APR_HepG2_P-H2AX_24hr: Apredica 24-hour HepG2 Assay for H2AX Phosphorylation (AID 2282920); conditions: high-content imaging, actives raise or lower the signal
Method in brief: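 High-content imaging of phospho-histone H2A.x immunofluorescence, nuclei counterstained with Hoechst 33342, in fixed HepG2 cells. Compounds ran 0.39–200 uM in duplicate for 24 h, final DMSO 0.5%. Signal change fitted both directions against DMSO.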

[6] = APR_HepG2_StressKinase_72hr: Apredica 72-hour HepG2 Assay for Stress Kinase (AID 2282921); conditions: HepG2 stress kinase (phospho-c-Jun) imaging, actives raise or lower the signal
Method in brief: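 Stress kinase signal reflects nuclear phospho-c-Jun staining in fixed, permeabilized cells exposed 72 h to compound at 0.39–200 uM; DMSO-normalized, fitted for increases or decreases.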

[7] = APR_HepG2_StressKinase_24hr: Apredica 24-hour HepG2 Assay for Stress Kinase (AID 2282922); conditions: HepG2 stress kinase (phospho-c-Jun) imaging, actives raise or lower the signal
Method in brief: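 High-content imaging of phospho-c-Jun immunofluorescence in fixed, permeabilized HepG2 cells after 24 h dosing. Ten concentrations, 0.39 to 200 uM, run in duplicate at 0.5% v/v DMSO; gain or loss of signal versus DMSO.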

[8] = APR_HepG2_MitoMass_72hr: Apredica 72-hour HepG2 Assay for Mitochondrial Mass (AID 2282924); conditions: high-content imaging, actives raise or lower the signal;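 further: MitoTracker Red CMXRos stain intensity per cell imaged as mitochondrial mass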
Method in brief: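 Readout is imaged MitoTracker Red (250 nM, 30 min, pre-fixation) signal, fitted bidirectionally against DMSO baseline. Human HepG2 liver cells received compound 0.39–200 uM in duplicate for 72 hr, final DMSO 0.5%.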

[9] = APR_HepG2_NuclearSize_72hr: Apredica 72-hour HepG2 Assay for Nuclear Size (AID 2282925); conditions: high-content imaging, actives raise or lower the signal
Method in brief: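 Nuclear size was read by high-content imaging of Hoechst 33342 stain after formaldehyde fixation. Compounds ran 72 h on HepG2 at 0.39 to 200 uM, with final DMSO 0.5% v/v. Curves fitted both directions relative to DMSO control.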

[10] = APR_HepG2_p53Act_72hr: Apredica 72-hour HepG2 Assay for p53 Activation (AID 2282923); conditions: high-content imaging, actives raise or lower the signal;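 further: average cellular p53 protein immunofluorescence intensity in HepG2 cells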
Method in brief: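 Fixed-cell p53 staining (sheep primary, Cy5 secondary) measured by fluorescence imaging following 72 hr treatment at 0.39–200 uM in 0.5% DMSO; DMSO served as negative control and baseline.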

Measured: AC50

NC(N)=O
inactive: [1] | [2] | [3] | [4] | [5] | [6] | [7] | [8] | [9]

c1ccc2ncccc2c1
inactive: [2] | [3] | [4] | [5] | [6] | [7] | [10] | [8] | [9]

NNC(=O)c1ccncc1
inactive: [5] | [6] | [7] | [10] | [9]

Cc1nccn1-c1ccc(Sc2cccc(C3(C(N)=O)CCOCC3)c2)cc1
active: [5] 73.4 µM | [6] 64 µM
inactive: [2] | [3] | [4] | [7] | [8] | [9]

NC(=O)N(O)[C@@H]1COc2cc(OCc3ccccc3)ccc21
inactive: [2] | [3] | [4] | [5] | [6] | [7] | [8] | [9]

CCN(CC)C(=S)SSC(=S)N(CC)CC
active: [2] 37.4 µM | [3] 23.5 µM | [4] 60.7 µM | [5] 7.04 µM | [6] 31 µM | [7] 87.4 µM | [10] 12 µM | [8] 14.4 µM
inactive: [9]

CCCCCCOC(=O)CC(CC(=O)OCCCCCC)(OC(=O)CCC)C(=O)OCCCCCC
inactive: [2] | [3] | [4] | [5] | [6] | [7] | [8] | [9]

Cc1nc(-c2ccccn2)ncc1C(=O)Nn1cc(C)c2cc(F)ccc21
active: [3] 72.2 µM
inactive: [2] | [4] | [5] | [6] | [7] | [8] | [9]

C=CCc1cc(S(=O)(=O)c2ccc(O)c(CC=C)c2)ccc1O
inactive: [2] | [4] | [6] | [7]
active: [3] 71.3 µM | [5] 77.5 µM | [8] 58.5 µM | [9] 79.1 µM

Cn1c(=O)c2[nH]cnc2n(C)c1=O
inactive: [2] | [3] | [4] | [5] | [6] | [7] | [10] | [8] | [9]

O=S(=O)(O)c1ccc(N=Nc2c(O)ccc3cc(S(=O)(=O)O)ccc23)cc1
inactive: [2] | [3] | [4] | [5] | [6] | [7] | [8] | [9]

O=C(O)[C@H](O)[C@@H](O)C(=O)O
inactive: [2] | [3] | [4] | [5] | [6] | [7] | [8] | [9]

NC(=O)N1c2ccccc2C=Cc2ccccc21
inactive: [2] | [3] | [4] | [5] | [6] | [7] | [8] | [9]

CCCCCOC(C)=O
inactive: [2] | [3] | [4] | [5] | [6] | [7] | [8] | [9]

CCOc1ccc2[nH]cc(C(=O)NCc3ccccc3)c(=O)c2n1
inactive: [2] | [4] | [5] | [6] | [7] | [8] | [9]
active: [3] 109 µM

O=C(O)c1ccc2c(c1)nc(C(=O)NC1CCN(C3CC3)CC1)n2Cc1cc(-c2ccc(Cl)s2)on1
inactive: [2] | [3] | [4] | [5] | [6] | [7] | [10] | [8] | [9]

CCn1nc(C)c2c1C(=O)NCC(c1ccc(O)cc1)=N2
inactive: [2] | [3] | [4] | [5] | [6] | [7] | [10] | [8] | [9]

CCCCN1C(=O)[C@@H]([C@H](O)C2CCCCC2)NC(=O)C12CCN(Cc1ccc(Oc3ccc(C(=O)O)cc3)cc1)CC2
inactive: [2] | [4] | [7] | [8] | [9]
active: [3] 54.3 µM | [5] 67.8 µM | [6] 39.9 µM | [10] 38.7 µM
